Structures are written as SMILES. Results filed as inconclusive are left out. Calls of active or inactive are those of the source. Calls come from the whole dose curve; as a rule, active = well fitted inhibition curve with a large enough effect; inconclusive = small, poorly fitted or top-dose-only effect; inactive = flat fitted curve, though single readings scatter.
Potency is the fitted concentration of half-maximal effect.

For this experiment, the system named is DFO2036. Nature of the experiment: qHTS profiling for inhibitors of Plasmodium falciparum proliferation (AID 504749).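 For activity, negative = inhibition: 0% = DMSO vehicle and full inhibition = artemisinin control.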 Note: nearly all actives have a fitted effect of over 60% in size. The note with it: P. falciparum in erythrocytes, SYBR Green DNA, 72 h; series mostly up to 28.7 µM; activity, negative = inhibition: at the top concentration. From the text:
NIH National Institute of Allergy and Infectious Diseases [NIAID] NIH Chemical Genomics Center [NCGC] MLPCN Grant: None Assay Provider: Xinzhuan Su, NIAID NCGC Assay Overview: Plasmodium falciparum is a virulent malarial parasite that kills 1-2 million people worldwide each year. Transmitted by mosquitoes, the sporozoite form of the parasite enters the blood stream to infect hepatocytes, where they become merozoites that infect red blood cells (erythrocytes). Within erythrocytes, merozoites begin a […] cycle of growth and division, after which the parasite is released to infect new red blood cells. Gametocytes, which form within erythrocytes as well, circulate in the bloodstream and are ingested by the mosquito, thereby completing the life cycle. To profile malarial isolates for differential chemical responses and to identify inhibitors of malarial growth, an assay that measures P. falciparum growth and replication within erythrocytes was employed. This assay uses a DNA binding fluorescent dye (SYBR Green) to detect parasite DNA following cell lysis. Because mature erythrocytes lack DNA, only Plasmodium-derived DNA is detected.
NCGC Assay Protocol Summary: The SYBR Green viability assay was adapted from a method described previously (Plouffe et al., 2008). For screening 3 ul culture medium was dispensed into 1536 well black clear bottom plates (Aurora Biotechnologies) using a Multidrop Combi (Thermo Fisher Scientific Inc.), 23 nL compounds in DMSO were added by a pin tool (Kalypsys), and 5 ul of erythrocytes infected with P. falciparum (0.3% parasitemia, 2.5% hematocrit final concentration) were added. The plates were incubated at 37 C in a humidified incubator in 5% CO2 for 72 h, and 2 ul lysis buffer (20 mM Tris HCl, 10 mM EDTA, 0.16% saponin, 1.6% triton X, 10X SYBR Green I supplied as 10,000X […] by Invitrogen) was added to each well. The plates were mixed for 25 sec with gentle shaking and incubated overnight at room temperature in the dark. The following morning, fluorescence intensity at 485(14) nm excitation and 535(25) nm emission wavelengths was measured on an EnVision (Perkin Elmer) plate reader. Plate reads were normalized relative to the control inhibitor (0.29 uM artemisinin) and vehicle (DMSO) wells present on each plate and then corrected by an algorithm using vehicle-only control plates at the beginning and end of the compound plate stack.
As for `COc1cc2nc(N(C)CCCNC(=O)[C@@H]3CCCO3)nc(N)c2cc1OC`, the “activity, negative = inhibition” value was 1.41% [at 12.8 µM] (inactive).

Turning to `C(=C/c1ccccc1)/CN1CCN(C(c2ccccc2)c2ccccc2)CC1`, the “activity, negative = inhibition” value is 2.14% [at 12.8 µM] (inactive).

`Cc1c(C(=O)O)c(O)cc2c1C(=O)c1c(O)c([C@H]3O[C@H](CO)[C@@H](O)[C@H](O)[C@H]3O)c(O)c(O)c1C2=O`: the “activity, negative = inhibition” value was 13.3% (inactive). Same read-out and setting: with `CC(C)(C)NC[C@@H](O)c1ccc(O)c(CO)n1` the figure was 11.1% (inactive); with `NS(=O)(=O)c1cc2c(cc1Cl)N[C@H](Cc1ccccc1)NS2(=O)=O`, 3.85% (inactive); with `CC1(C)S[C@@H]2[C@H](NC(=O)Cc3ccccc3)C(=O)N2[C@@H]1C(=O)O`, -0.209% (inactive). Regarding `Cc1cn([C@H]2C[C@H](N=[N+]=[N-])[C@H](CO)O2)c(=O)[nH]c1=O`, the “activity, negative = inhibition” value is -1.65% (inactive).

As for `N[C@H](COP(=O)(O)O)C(=O)O`, the “activity, negative = inhibition” value was 15.2% (inactive).

With `C[C@]12CC[C@H]3c4ccc(O)cc4CC[C@@H]3[C@H]1CC[C@@H]2OC(=O)CCC1CCCC1`, the “activity, negative = inhibition” value was 8.34% (inactive). On the same count and under the same terms, with `CN(C)[C@H]1C(=O)C(C(=O)NCN2CCCC2)=C(O)[C@]2(O)C(=O)C3=C(O)c4c(O)cccc4[C@](C)(O)[C@H]3C[C@H]12` the figure was 3.9% (inactive); with `N[C@@H](Cc1ccccc1)C(=O)O`, 11% (inactive). Take `C[C@H]1C[C@@H]2[C@H]3CCC4=CC(=O)C=C[C@@]4(C)[C@@]3(Cl)[C@@H](O)C[C@]2(C)[C@]1(OC(=O)c1ccco1)C(=O)CCl`: the Potency was 4.47 µM (active). With `CC(=O)N1CCN(c2ccc(OC[C@@H]3CO[C@@](Cn4ccnc4)(c4ccc(Cl)cc4Cl)O3)cc2)CC1`, the “activity, negative = inhibition” value is -0.483% (inactive). On the same count and under the same terms, the figure for `C[C@H](CCC(=O)O)[C@H]1CC[C@@H]2[C@H]3[C@@H](C[C@@H](O)[C@]21C)[C@]1(C)CC[C@H](O)C[C@@H]1C[C@@H]3O` is -5.36% (inactive); for `CC1(C)[C@@H]2CC[C@]1(C)[C@@H](OC(=O)CSC#N)C2` it is 6.6% (inactive); for `C[C@]12CC[C@H]3c4ccc(O)cc4CC[C@@H]3[C@H]1CC[C@@H]2OP(=O)(O)O` it is 13.9% (inactive). On the same count and under the same terms, the figure for `C[C@@H]1C[C@H]2[C@H]3C[C@@H](F)C4=CC(=O)C=C[C@]4(C)[C@@]3(Cl)[C@@H](O)C[C@@]2(C)[C@@H]1C(=O)COC(=O)C(C)(C)C` is 1.02% (inactive). The same measure, in the same setting: the figure for `CO/N=C(\C(=O)N[C@@H]1C(=O)N2C(C(=O)[O-])=C(C[N+]3(C)CCCC3)CS[C@@H]12)c1csc(N)n1` is 7.13% (inactive); for `C[N+]1(C)[C@@H]2CC(OC(=O)[C@@H](CO)c3ccccc3)C[C@@H]1[C@H]1O[C@H]12` (stereo partly specified) it is -0.211% (inactive); for `C=C1CC[C@H](O)C/C1=C/C=C1\CCC[C@]2(C)[C@@H]([C@H](C)CCCC(C)C)CC[C@@H]12` it is -21.9% (inactive).

Take `CN1[C@@H]2CC(OC(=O)[C@@H](CO)c3ccccc3)C[C@@H]1[C@H]1O[C@H]12` (stereo partly specified): the “activity, negative = inhibition” value was 7.22% (inactive). Consider `O=C(O)[C@@H](S)[C@H](S)C(=O)O`, for which the Potency is 8.91 µM (active).

As to `O=C(O)[C@@H](O)[C@@H](O)[C@H](O)C(=O)CO`, the “activity, negative = inhibition” value was 3.49% (inactive). `CCc1ccc2c(c1)N(C[C@H](C)CN(C)C)c1ccccc1S2`: the “activity, negative = inhibition” value is -2.44% (inactive). The same measure, in the same setting: with `COc1cccc2c1C(=O)c1c(O)c3c(c(O)c1C2=O)C[C@](O)(C(=O)CO)C[C@@H]3O[C@H]1C[C@H](N)[C@@H](O)[C@H](C)O1` the figure was 8.61% (inactive); with `Cc1onc(-c2c(F)cccc2Cl)c1C(=O)N[C@@H]1C(=O)N2[C@H]1SC(C)(C)[C@H]2C(=O)O`, 8.86% (inactive).

The values above are taken from PubChem BioAssay (NCATS).
